What follows are compounds tested on HepG2 (assay: GSK_TCMDC: Percent inhibition of human HepG2 cell line. Test compounds present at 10uM.).
Assay type: functional
`O=C(O)C(F)(F)F.c1ccc(CCNCc2cccc(-c3ccc(CNc4ccc5ncccc5c4)cc3)c2)cc1` was tested, and the Inhibition was 43%.
`CCN(CC)CCCNc1cc[n+]([O-])c2cc3ccccc3cc12` showed an Inhibition of 13%.
With `COc1cccc2c1CCN(CCN1CCC(CNC(=O)c3ccc(-c4ccc(C#N)cc4)cc3)CC1)C2` the Inhibition was 57%.
For `CCOc1cc(C(=O)NCc2cccc(C(F)(F)F)c2)ccc1-c1nc2cc(Cl)ccc2[nH]1`, the Inhibition was 7%.
For `COc1ccc2ncc(F)c(NC(=O)C3CCC(NCc4cc5c(F)cccc5[nH]4)CC3)c2n1.Cl` (configuration not stated), the Inhibition was 39%.
With `CN(C)CCCc1cc(NC(=O)Nc2cccc(Cl)c2Cl)ccc1I.Cl` the Inhibition was 12%.
`COc1ccc(Nc2nccc(-c3ccc4c(-c5ccsc5)cnc(N)c4c3)n2)cc1` was tested, and the Inhibition was 38%.
Work on `CS(=O)(=O)CCNCc1ccc(-c2ccc3ncnc(Nc4ccc(OCc5ccccc5)c(Cl)c4)c3c2)o1.Cl` [GW574783B] yielded an Inhibition of 4%.
`Cc1cccc2nc(-c3cccc(-c4ccc(C(=O)NCCc5ccc(O)c(=O)[nH]5)cc4)c3)[nH]c12` showed an Inhibition of 20%.
`COc1ccc(Cl)c(CC2c3cc(O)c(Cl)cc3CCN2C)c1.Cl` (configuration not stated) showed an Inhibition of 9%.
`Cc1sc(C)c(C(F)(F)F)c1CNCCCNc1cc(=O)c2ccccc2[nH]1.Cl` gave an Inhibition of 0%.
`CC1(C)NC(N)=NC(=N)N1OCc1nc(N)nc(Nc2ccccc2)n1` was tested, and the Inhibition was 3%.
Compound `N#CCOc1c(C2CCN(CCCCNC(=O)c3ccc(-c4ccc(C(F)(F)F)cc4)cc3)CC2)ccc2c1CCCC2` has an Inhibition of 59%.
`Nc1c(Cl)cc(C(O)CNCCCCCOCCCc2ccc3ncccc3c2)cc1Cl.O=C(O)/C=C/C(=O)O` (configuration not stated) showed an Inhibition of 24%.
In the case of `Cl.O=S(=O)(Nc1ccc2nccc(N3CCNCC3)c2c1)c1ccc(-c2ccccc2)cc1`, the Inhibition is reported as 0%.
`Cc1c(C)c2c(c(C)c1O)CC[C@](C)(C(=O)N1CCC(CCN3CCC(c4c[nH]c5ccccc45)CC3)CC1)O2` showed an Inhibition of 31%.
`CCCCCN1CCCN(Cc2cccc(NC(=O)c3ccc4ccccc4c3)c2)CC1.O=C(O)C(F)(F)F` was tested, and the Inhibition was 27%.
Compound `CC(C)(C)c1cc(C(=O)Nc2cccnc2)cc(C(=O)Nc2cccnc2)c1` has an Inhibition of 0%.
`Br.Cc1ccnc(Nc2nc(-c3ccccn3)cs2)c1` was tested, and the Inhibition was 45%.
In the case of `Cc1ccccc1C1CCN(C2CCC(NC(=O)/C=C/c3ccc(Cl)cc3)CC2)CC1` (configuration not stated), the Inhibition is reported as 78%.
`COc1ccc2c(c1)Nc1ccc(Cl)cc1C2N.O=S(=O)(O)O` (configuration not stated) gave an Inhibition of 16%.
`Brc1ccsc1-c1nc(NCCC(c2ccccc2)c2ccccc2)no1` was tested, and the Inhibition was 17%.
`O=C(O)C(F)(F)F.O=C1OC2(CN1CC1CCN(Cc3ccc(-n4ccnc4)cc3)C1)c1ccccc1-c1ccccc12` (configuration not stated) was tested, and the Inhibition was 25%.
Work on `O=C(Nc1ccc(S(=O)(=O)N2CCCCCC2)cc1)c1cc(-c2ccccc2O)n[nH]1` yielded an Inhibition of 16%.
`Cc1c(F)cc(C(=O)NC2CC2)cc1-c1ccc2c(cnn2S(=O)(=O)c2ccc(Cl)s2)c1` was tested, and the Inhibition was 24%.
In the case of `CC[C@H](C)CNC(=O)c1cccc(-c2ccc(CN3CCC(N4CCCC4)CC3)cc2)n1.O=C(O)C(F)(F)F`, the Inhibition is reported as 41%.
With `CNC(=N)c1ccc(NC(=O)c2ccc(C(=O)Nc3ccc(C(=N)NC)cc3)cc2)cc1.Cl` the Inhibition was 6%.
In the case of `COc1cc(C(C)C)nc2ccc(NC(=O)c3ccc(C(=O)Nc4ccc5nc(C(C)C)cc(OC)c5c4)cc3)cc12`, the Inhibition is reported as 39%.
With `CCCc1cc(C)ccc1OCCCON1C(NC(=O)OCC)=NC(NC(=O)OCC)=NC1(C)C` the Inhibition was 62%.
Compound `O=C(Nc1ccc(OC2CCN(Cc3ccsc3)C2)c(Cl)c1)c1cccs1.O=C(O)C(F)(F)F` (configuration not stated) has an Inhibition of 0%.
`COc1cccc(NC(=O)NC2CCN(c3ccnc(Nc4ccc(F)cc4)n3)C2)c1` (configuration not stated) showed an Inhibition of 9%.
With `COc1ccc(CC2(c3ccc(F)cc3)N=C(N)N(CCCc3ccc4c(c3)OCO4)C2=O)cc1.O=C(O)C(F)(F)F` (configuration not stated) the Inhibition was 60%.
`CCC(C)c1ccc(-n2c(Nc3ccccc3)nc3cc(S(N)(=O)=O)ccc32)cc1` (configuration not stated) gave an Inhibition of 0%.
`O=C(NC1CCC(N2CCN(c3cccc(C(F)(F)F)c3)CC2)CC1)c1cc2ccccc2[nH]1` (configuration not stated) showed an Inhibition of 23%.
`c1ccc(Oc2ccc(Nc3ccnc4cc(-c5cccc(CNCCN6CCOCC6)c5)ccc34)cc2)cc1` gave an Inhibition of 12%.
For `COc1ccc(-c2cccc(NC(=O)c3cccc(C#N)c3)c2)cc1CN(C)CCO.O=C(O)C(F)(F)F`, the Inhibition was 28%.
For `O=C(c1ccc(O)c(-c2cc(Cl)cc(Cl)c2)c1)N(CCO)CCO`, the Inhibition was 1%.

Reference: ChEMBL document CHEMBL1157539, “Thousands of chemical starting points for antimalarial lead identification” (Nature, 2010)
